This is an account of results in PubChem BioAssay.

Molecules are shown by their SMILES. Activity calls are given as the source filed them. Unless noted, how the calls were made is not given here.

The nature of experiment [1]: compound effects on lung adenocarcinoma cell viability – A549, calcein-AM fluorescence, 48 h, basal, profiling panel (AID 1162). Further: test concentration not given here. The note with it: higher = more signal.
Experiment [2] in a line: compound effects on differentiated 3T3-L1 adipocyte viability – cell-based, 3T3-L1 adipocytes, calcein-AM fluorescence, 48 h, basal, profiling panel (AID 1163). Further: test concentration not given here. The settings on record: 3T3-L1 adipocytes viability, higher = more signal.
Experiment [3] in a line: compound effects on hepatocellular carcinoma cell viability – HepG2, calcein-AM fluorescence, 48 h, basal, profiling panel (AID 1164). Further: test concentration not given here. The settings on record: higher = more signal.
The nature of experiment [4]: compound effects on multiple myeloma cell viability – MM1S, calcein-AM fluorescence, 48 h, basal, profiling panel (AID 1165).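 Further: viability of MM1S multiple myeloma cells under basal unstimulated conditions; test concentration not given here.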 The note with it: higher = more signal.
Experiment [5] in a line: calcein-AM signal in unstimulated myeloma cells – cell-based, calcein-AM fluorescence, 48 h, PK04 Diversity Set, profiling panel (AID 1166).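 Further: cells grown under basal conditions without added stimulus; test concentration not given here.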 The settings on record: RPMI8226 myeloma viability, higher = more signal.
Experiment [6] is described as follows: JC-1 mitochondrial signal, unstimulated HepG2 cells – cell-based, JC-1 fluorescence, 24 h, 100 nL compound, profiling panel (AID 1167). Further: test concentration not given here. The settings on record: HepG2 mitochondrial potential, higher = more signal.
Experiment [7] in a line: JC-1 mitochondrial signal, unstimulated adipocytes – cell-based, JC-1 fluorescence, 3T3-L1 adipocytes, 24 h, 100 nL compound, profiling panel (AID 1168). Further: test concentration not given here. The note with it: JC-1 mitochondrial fluorescence, higher = more signal, called active from +8 up or from −8 down.
Experiment [8] is described as follows: JC-1 mitochondrial signal, unstimulated myeloma cells – cell-based, JC-1 fluorescence, RPMI8226, 24 h, 100 nL compound, profiling panel (AID 1169). Further: test concentration not given here. The settings on record: JC-1 mitochondrial potential fluorescence, higher = more signal.
Experiment [9] is described as follows: JC-1 mitochondrial signal, unstimulated MM1S myeloma – cell-based, JC-1 fluorescence, 24 h, 100 nL compound, profiling panel (AID 1170). Further: test concentration not given here. The note with it: MM1S mitochondrial potential, higher = more signal.
The nature of experiment [10]: resazurin metabolic signal in A549 cells – cell-based, resazurin fluorescence, 24 h, PK04 Diversity Set, profiling panel (AID 1171). Further: test concentration not given here. The settings on record: A549 viability, higher = more signal, called active from +8 up or from −8 down. (In general: Resazurin is reduced to fluorescent resorufin, in cell work by metabolically active cells.)
The nature of experiment [11]: resazurin metabolic signal in HepG2 cells – cell-based, resazurin fluorescence, 24 h, PK04 Diversity Set, profiling panel (AID 1172). Further: test concentration not given here. The settings on record: HepG2 viability, higher = more signal.
A short description of experiment [12]: budding yeast growth changes without added modifier – OD600, strain BY4716, 24 h, basal condition, primary screen (AID 1173). The note with it: S. cerevisiae BY4716 growth, OD600, 24 h; higher = more signal, called active from +8 up or from −8 down.
Experiment [13] can be described thus: viability profiling in MM1S myeloma cells – cell-based, resazurin fluorescence, basal, 24 h, PK04 Diversity Set, profiling panel (AID 1174). Further: test concentration not given here. The settings on record: higher = more signal, called active from +8 up or from −8 down.
In experiment [14] the target is Dihydroorotate dehydrogenase (quinone), mitochondrial (Plasmodium falciparum (isolate 3D7)) (UniProt Q08210). Kind of experiment: inhibition of P. falciparum DHODH – biochemical, C-terminal His tag, absorbance 600 nm, primary screen (AID 1175).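 Further: recombinant parasite enzyme with a five histidine tag at its C terminus; test concentration not given here.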 The note with it: PfDHODH enzyme, DCIP absorbance 600 nm; higher = more signal, called active from +8 up or from −8 down.
The nature of experiment [15]: inhibition of PAO1 biofilm formation – strain PAO1, LB-PBS medium, absorbance 600 nm, primary screen (AID 1176). Further: test concentration not given here. The note with it: P. aeruginosa PAO1 growth/biofilm, A600, 12 h; higher = more signal.
A short description of experiment [16]: growth modulation of vineyard yeast isolate – strain RM11-1a, OD600, basal, 24 h, primary screen (AID 1177).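 Further: cultures grown under basal conditions with no added stressor; test concentration not given here.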 The note with it: S. cerevisiae RM11-1a growth, OD600, 24 h; higher = more signal, called active from +8 up or from −8 down.
A short description of experiment [17]: growth of efflux-deficient E. coli DRC39 – strain DRC39, OD650, 24 h, E. coli filamentation inducers, primary screen (AID 1178).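 Further: growth measured as culture turbidity by optical density at 650 nm; test concentration not given here.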 The settings on record: E. coli DRC39 acrAB, higher = more signal, called active from +8 up or from −8 down.
Experiment [18] in a line: growth of efflux-deficient E. coli DRC39 – strain DRC39, OD650, 48 h, E. coli filamentation inducers, primary screen (AID 1179).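 Further: screen aims at cell division blockers that make cells filament.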 The settings on record: E. coli DRC39 delta-acrAB growth, higher = more signal, called active from +8 up or from −8 down.
A short description of experiment [19]: viability profiling in RPMI8226 myeloma cells – cell-based, resazurin fluorescence, basal, 24 h, PK04 Diversity Set, profiling panel (AID 1180).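 Further: RPMI8826 multiple myeloma cell line at 5000 cells per well; test concentration not given here.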 The note with it: higher = more signal.
The target in experiment [20] is E3 ubiquitin-protein ligase XIAP (Homo sapiens) (UniProt P98170). Kind of experiment: small molecules binding XIAP protein – biophysical, small-molecule microarray, fluorescence 635 nm, primary screen (AID 1181).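 Further: score merges 667 nm emission and signal to noise over triplicate slides.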 The settings on record: higher = more signal.
Chain of E3 ubiquitin-protein ligase XIAP (Homo sapiens) (P98170 whole entry, looked up): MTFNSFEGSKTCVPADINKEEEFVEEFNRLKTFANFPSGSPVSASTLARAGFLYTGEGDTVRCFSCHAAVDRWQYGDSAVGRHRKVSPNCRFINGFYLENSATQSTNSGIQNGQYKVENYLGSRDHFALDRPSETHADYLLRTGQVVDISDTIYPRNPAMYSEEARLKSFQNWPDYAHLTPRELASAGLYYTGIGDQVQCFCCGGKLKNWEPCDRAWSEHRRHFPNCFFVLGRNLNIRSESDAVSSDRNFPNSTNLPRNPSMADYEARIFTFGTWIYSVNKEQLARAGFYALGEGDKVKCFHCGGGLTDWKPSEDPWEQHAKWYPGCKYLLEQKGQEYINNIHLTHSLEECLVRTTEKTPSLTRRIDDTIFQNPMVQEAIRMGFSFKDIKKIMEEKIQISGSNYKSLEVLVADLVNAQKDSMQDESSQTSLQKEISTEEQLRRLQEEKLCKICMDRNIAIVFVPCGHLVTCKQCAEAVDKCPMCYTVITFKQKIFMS

Chain of Dihydroorotate dehydrogenase (quinone), mitochondrial (Plasmodium falciparum (isolate 3D7)) (Q08210 whole entry, looked up): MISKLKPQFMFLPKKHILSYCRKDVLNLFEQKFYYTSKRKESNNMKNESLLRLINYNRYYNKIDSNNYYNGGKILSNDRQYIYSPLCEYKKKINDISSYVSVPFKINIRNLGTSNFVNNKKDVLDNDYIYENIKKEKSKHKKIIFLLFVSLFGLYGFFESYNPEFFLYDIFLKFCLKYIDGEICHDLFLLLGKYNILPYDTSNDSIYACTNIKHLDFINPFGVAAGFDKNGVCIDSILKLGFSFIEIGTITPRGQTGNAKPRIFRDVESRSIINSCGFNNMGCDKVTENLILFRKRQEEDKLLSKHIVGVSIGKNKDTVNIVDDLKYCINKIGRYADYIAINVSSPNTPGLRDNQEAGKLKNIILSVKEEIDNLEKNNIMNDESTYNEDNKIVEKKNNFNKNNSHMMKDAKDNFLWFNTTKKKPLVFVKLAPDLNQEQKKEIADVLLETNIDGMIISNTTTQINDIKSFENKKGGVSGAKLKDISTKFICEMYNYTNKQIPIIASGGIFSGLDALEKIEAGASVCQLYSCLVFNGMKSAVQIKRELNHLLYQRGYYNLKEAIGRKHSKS

In the case of `C=CC1(C(=O)OC)CC=C(C(=O)OC)CC1` (stereo not given), the z-score in experiment [1] was 0.211; in experiment [2], 0.0237; in [3] it was -0.287; in [4], 0.835; in [5], -0.0765; in [6], 1.27. Moreover, the z-score in [7] is 0.562 (inactive); in experiment [8] it was -0.093; in experiment [9], -1.42; in [10], 0.45 (inactive); in experiment [11], 0.249; in experiment [12] it was 0.489 (inactive). In addition, the z-score was 0.501 (inactive) in experiment [13]; 0.201 (inactive) in experiment [15]; -0.834 (inactive) in experiment [16]; -0.233 (inactive) in experiment [17]; 1.19 (inactive) in experiment [18]; 1.08 in experiment [19]. Besides, the composite z-score in experiment [14] is -2.11 (inactive); in [20], -0.248.
With `CCCCCCc1nc(-c2ccc(OC)nc2)cc2c1[Si](C(C)C)(C(C)C)O[C@H]2c1ccccc1`, the z-score in [1] is -0.33; in [2], -0.261; in [3], -1.1; in experiment [4] it was -0.26; in experiment [5], -1.12; in experiment [6], -1.14. For the same molecule, the z-score in experiment [7] was -1.3 (inactive); in experiment [8], -0.198; in experiment [9], -0.281; in experiment [10], 0.98 (inactive); in [11], 0.153; in [12], 0.676 (inactive). The z-score in experiment [13] was 0.0809 (inactive); in experiment [15], 0.256 (inactive); in [16], 0.056 (inactive); in [17], 0.231 (inactive); in [18] it was -0.0838 (inactive); in experiment [19] it was 0.732. Moreover, the composite z-score in experiment [14] was -0.0348 (inactive); in [20], -0.241.
For `NC(=O)N1C(=O)C2C(C1=O)C1C=C(c3ccc(CO)cc3)C2C(c2cccs2)N1Cc1cccc(OC(F)(F)F)c1` (stereo not given), the z-score in [1] was 1.56; in experiment [2], 0.868; in [3] it was 0.0764; in experiment [4], -2.08; in experiment [5], -2.08; in experiment [6] it was -1.7. In addition, the z-score in [7] is 0.863 (inactive); in experiment [8], -0.85; in experiment [9] it was -1.67; in experiment [10], -0.69 (inactive); in experiment [11] it was -0.532; in [12], -4.02 (inactive). For the same molecule, the z-score in experiment [13] was -0.683 (inactive); in experiment [15] it was -0.79 (inactive); in experiment [16] it was -1.87 (inactive); in [17], -5.27 (inactive); in experiment [18], -4.66 (inactive); in experiment [19], -0.452. Also, the composite z-score is -8.36 (active) in [14] and 0.278 in experiment [20].
Turning to `CC(C)OC(=O)C=C1C[C@@H](c2ccccn2)O[C@@H](c2ccccn2)O1`, the z-score in [1] was -0.564; in experiment [2], -0.631; in experiment [3], -0.217; in experiment [4], 0.667; in [5], -1.14; in experiment [6] it was -0.894. The z-score is -0.341 (inactive) in experiment [7]; 0.65 in experiment [8]; -0.816 in experiment [9]; 0.118 (inactive) in [10]; -0.802 in experiment [11]; -1.97 (inactive) in experiment [12]. In addition, the z-score in experiment [13] was -0.377 (inactive); in experiment [15], 0.0362 (inactive); in experiment [16], -0.391 (inactive); in experiment [17], -0.471 (inactive); in experiment [18] it was 0.115 (inactive); in experiment [19], -0.474. The values for the composite z-score in experiment [14] and in experiment [20] were 0.409 (inactive) and 0.462, respectively.
In the case of `N#Cc1ccc(NN2C(C(O)C(c3ccccc3)c3ccccc3)C=CC3C(=O)N(c4ccccc4)C(=O)C32)cc1` (stereo not given), the z-score is 0.825 in experiment [1]; -1.53 in experiment [2]; 0.361 in experiment [3]; 0.0017 in experiment [4]; 0.103 in experiment [5]; 0.913 in experiment [6]. For the same molecule, the z-score in experiment [7] is -0.435 (inactive); in experiment [8], -0.812; in experiment [9] it was -0.379; in experiment [10] it was -0.386 (inactive); in experiment [11], -0.554; in experiment [12] it was 0.551 (inactive). For the same molecule, the z-score in experiment [13] is -1.17 (inactive); in experiment [15], 0.35 (inactive); in [16], 0.826 (inactive); in experiment [17], -0.135 (inactive); in experiment [18], 0.832 (inactive); in [19], 0.0951. Further, the composite z-score is 0.0998 (inactive) in experiment [14] and 0.0849 in experiment [20].
